The values below come from PubChem BioAssay.

The subject of test [1] is Wnt5a (protein binding on small-molecule microarray). Description: small molecules binding Wnt5a protein – biophysical, small-molecule microarray, 635/667 nm fluorescence, primary screen (AID 1142).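 Note: fluorescence read at 667 nm with signal to noise per printed feature.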 Conditions: 635 nm fluorescence, higher = more signal.
Test [2] is described as follows: ATP-based viability of Huh7 replicon cells – cell-based, CellTiter-Glo luminescence, basal, 48 h, cytotoxicity control for HCV replication inhibitor project, primary screen (AID 1143).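 Note: Huh7 hepatoma cells carrying a hepatitis C replication reporter with no stimulus; test concentration not given here.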 Conditions: higher = more signal, called active from +8 up or from −8 down. A general note: In antiviral work, replicon cells carry a viral genome segment that copies itself.
Test [3] is described as follows: Pseudomonas biofilm growth suppression – PAO1 strain, BacTiter-Glo luminescence, LB-PBS, primary screen (AID 1144). Conditions: P. aeruginosa PAO1 biofilm, 12 h, higher = more signal.
The nature of test [4]: basal CRE-LacZ reporter activity in PC12 – cell-based, unstimulated, primary screen (AID 1145). Conditions: no forskolin, luminescence, 4.5 h, higher = more signal, called active from +8 up or from −8 down.
Test [5] in a line: forskolin-driven CRE-LacZ activity in PC12 – cell-based, CRE-LacZ reporter, forskolin-stimulated, primary screen (AID 1146).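 Note: PC12 cells with 6xCRE LacZ reporter stimulated by forskolin 10 µM; beta-galactosidase reporter signal reflecting CREB driven transcription.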 Conditions: luminescence, 4.5 h, higher = more signal, called active from +8 up or from −8 down.
The target of test [6] is Streptavidin (Streptomyces avidinii) (UniProt P22629). Briefly: compounds binding control protein streptavidin – biophysical, small-molecule microarray, 635/667 nm fluorescence, artefact control for SMM compound annotation, primary screen (AID 1147).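 Note: signal reflects streptavidin binding to arrayed compounds as a control protein.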 Conditions: higher = more signal.
The nature of test [7]: probe aInhba binding on compound microarray – biochemical, small-molecule microarray, 635/667 nm fluorescence, primary screen (AID 1148).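 Note: score merges 667nm spot fluorescence with signal-to-noise for antibody binding to printed compounds.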 Conditions: higher = more signal.
In test [8] the target is Torsin-1A (Homo sapiens) (UniProt O14656). Description: TOR1A wild-type binding on microarray – cell lysate, small-molecule microarray, lysate, 635/667 nm, primary screen (AID 1149). Conditions: COS7 hTOR1A-WT lysate, 635 nm fluorescence, higher = more signal.
Test [9] has the same target. Briefly: torsin A mutant lysate binding on microarrays – cell lysate, small-molecule microarray, COS7 lysate, 635/667 nm fluorescence, primary screen (AID 1150).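 Note: score pools 667 nm emission and signal to noise measuring lysate protein binding.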 Conditions: COS7 hTOR1A mutant lysate, 635 nm fluorescence, higher = more signal.
In test [10] the test system is Sonic hedgehog protein (Shh). Description: Sonic hedgehog microarray binding compounds – biochemical, small-molecule microarray, 635/667 nm fluorescence, primary screen (AID 1151).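 Note: Shh protein binding to compounds spotted on small-molecule microarray slides; score combines spot fluorescence intensity with signal-to-noise across triplicate slides.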 Conditions: 635 nm fluorescence, higher = more signal.
Test [11] in a line: optical density shifts of acrAB sulA E. coli – strain DRC41, OD650, 48 h, E. coli filamentation inducer project, primary screen (AID 1152).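 Note: E. coli MC1000 strain DRC41 lacking acrAB efflux pump and sulA.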 Conditions: higher = more signal, called active from +8 up or from −8 down.
A short description of test [12]: probe aLefty1 binding on compound microarray – biochemical, small-molecule microarray, 635/667 nm fluorescence, primary screen (AID 1153).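 Note: score merges spot fluorescence with signal-to-noise ratio from the scanned slide images.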 Conditions: higher = more signal.
A short description of test [13]: plasmodial surface anion channel blockers, osmotic lysis – cell-based, P. falciparum Indochina, OD700, 1 h, primary screen (AID 1154). Conditions: P. falciparum Indochina infected RBC osmotic lysis, higher = more signal, called active from +8 up or from −8 down.
Test [14] is described as follows: plasmodial surface anion channel blockers, osmotic lysis – cell-based, P. falciparum Indochina, OD700, 2 h, primary screen (AID 1155).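 Note: lysis reports solute entry through the parasite surface anion channel PSAC.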 Conditions: P. falciparum Indochina infected erythrocytes, higher = more signal, called active from +8 up or from −8 down.
A short description of test [15]: changes in parasitized red cell lysis, either direction – P. falciparum Indochina, OD700, 3 h, PSAC antagonist project, primary screen (AID 1156). Conditions: P. falciparum-infected erythrocytes, osmotic lysis, higher = more signal, called active from +8 up or from −8 down.
A short description of test [16]: plasmodial surface anion channel blockers, osmotic lysis – cell-based, P. falciparum Indochina, OD700, 18 h, primary screen (AID 1157). Conditions: P. falciparum Indochina infected erythrocytes, osmotic lysis OD700, 18 h; higher = more signal, called active from +8 up or from −8 down.
The nature of test [17]: S6 kinase pathway phospho-S6 level changes – cell-based, A549, cytoblot, luminescence, serum-stimulated, primary screen (AID 1158).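 Note: serum-stimulated A549 lung adenocarcinoma cells; signal is phosphorylated S6 detected by cytoblot immunostaining with HRP secondary.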 Conditions: 5 h, higher = more signal.
Test [18] has as its target NADPH oxidase 2 (Homo sapiens) (UniProt P04839). Description: compounds shifting NOX2 Amplex Red fluorescence – cell-based, HEK293-NOX2, PMA-stimulated, NOX inhibitor project, primary screen (AID 1159). Note: test concentration not given here. Conditions: 45 min, higher = more signal, called active from +8 up or from −8 down.
Test [19] has as its target NADPH oxidase 4 (Homo sapiens) (UniProt Q9NPH5). Description: compounds shifting NOX4 Amplex Red fluorescence – cell-based, HEK293-NOX4, tetracycline-induced, NOX inhibitor project, primary screen (AID 1160). Conditions: HEK293-NOX4, Amplex Red H2O2 fluorescence, 45 min; higher = more signal, called active from +8 up or from −8 down.
The target of test [20] is NADPH oxidase 5 (Homo sapiens) (UniProt Q96PH1). Description: compounds shifting NOX5 Amplex Red fluorescence – cell-based, HEK293-NOX5, NOX inhibitor project, primary screen (AID 1161). Conditions: HEK293-NOX5, ionomycin, 45 min, higher = more signal.

SMILES strings stand for the structures. Calls of active or inactive are those of the source. Unless noted, the rule behind the calls is not given here.

Streptavidin (Streptomyces avidinii), sequence (P22629 whole entry, looked up): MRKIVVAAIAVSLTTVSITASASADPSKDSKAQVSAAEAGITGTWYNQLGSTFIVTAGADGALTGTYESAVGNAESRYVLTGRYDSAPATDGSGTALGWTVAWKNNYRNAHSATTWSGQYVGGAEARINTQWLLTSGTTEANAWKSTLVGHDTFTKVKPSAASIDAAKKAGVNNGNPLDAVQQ
NADPH oxidase 5 (Homo sapiens), sequence (Q96PH1 whole entry, looked up): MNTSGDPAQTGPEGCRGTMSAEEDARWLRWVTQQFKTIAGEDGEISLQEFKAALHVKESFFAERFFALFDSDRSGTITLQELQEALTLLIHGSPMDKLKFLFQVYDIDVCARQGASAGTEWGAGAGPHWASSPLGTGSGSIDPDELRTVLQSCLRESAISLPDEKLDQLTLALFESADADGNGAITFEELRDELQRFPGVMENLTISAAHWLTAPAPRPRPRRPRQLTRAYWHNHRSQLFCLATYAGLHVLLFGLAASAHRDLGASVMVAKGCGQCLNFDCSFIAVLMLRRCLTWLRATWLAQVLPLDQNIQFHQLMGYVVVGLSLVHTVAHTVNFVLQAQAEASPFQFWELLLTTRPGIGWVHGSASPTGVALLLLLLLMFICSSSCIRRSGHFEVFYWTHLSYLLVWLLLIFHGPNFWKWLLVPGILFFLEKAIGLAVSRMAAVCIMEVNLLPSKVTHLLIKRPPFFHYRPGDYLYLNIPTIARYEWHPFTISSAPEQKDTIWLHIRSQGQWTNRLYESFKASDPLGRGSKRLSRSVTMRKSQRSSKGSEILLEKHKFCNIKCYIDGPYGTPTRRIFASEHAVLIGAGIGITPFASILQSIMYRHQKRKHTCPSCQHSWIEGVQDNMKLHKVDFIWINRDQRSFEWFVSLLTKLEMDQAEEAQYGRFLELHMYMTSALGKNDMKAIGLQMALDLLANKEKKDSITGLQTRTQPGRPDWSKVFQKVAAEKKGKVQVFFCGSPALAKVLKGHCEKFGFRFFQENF
Torsin-1A (Homo sapiens), sequence (O14656 whole entry, looked up): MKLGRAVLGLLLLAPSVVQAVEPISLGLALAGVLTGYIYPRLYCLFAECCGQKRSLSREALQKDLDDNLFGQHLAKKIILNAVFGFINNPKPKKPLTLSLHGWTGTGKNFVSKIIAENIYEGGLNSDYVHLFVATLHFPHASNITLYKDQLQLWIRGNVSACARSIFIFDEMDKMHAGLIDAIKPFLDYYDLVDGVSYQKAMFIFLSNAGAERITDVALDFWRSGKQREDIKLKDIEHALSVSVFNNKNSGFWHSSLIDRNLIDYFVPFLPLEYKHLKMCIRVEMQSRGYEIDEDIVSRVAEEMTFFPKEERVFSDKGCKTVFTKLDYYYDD
NADPH oxidase 2 (Homo sapiens), sequence (P04839 whole entry, looked up): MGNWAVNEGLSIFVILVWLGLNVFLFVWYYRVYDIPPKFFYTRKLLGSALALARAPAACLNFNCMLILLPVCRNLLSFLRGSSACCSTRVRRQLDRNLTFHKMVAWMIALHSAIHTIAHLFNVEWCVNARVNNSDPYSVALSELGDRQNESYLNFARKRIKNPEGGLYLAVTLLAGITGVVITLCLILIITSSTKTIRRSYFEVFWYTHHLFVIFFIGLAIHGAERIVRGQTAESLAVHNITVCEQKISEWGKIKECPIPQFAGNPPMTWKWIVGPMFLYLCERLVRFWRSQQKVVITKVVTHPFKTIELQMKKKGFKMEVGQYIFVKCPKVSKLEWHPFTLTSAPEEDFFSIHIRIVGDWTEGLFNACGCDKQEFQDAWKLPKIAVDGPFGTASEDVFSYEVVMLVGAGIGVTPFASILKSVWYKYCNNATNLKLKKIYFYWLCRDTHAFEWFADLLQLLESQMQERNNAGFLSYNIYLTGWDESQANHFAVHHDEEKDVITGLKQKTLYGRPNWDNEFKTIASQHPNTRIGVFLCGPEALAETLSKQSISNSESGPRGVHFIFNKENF
NADPH oxidase 4 (Homo sapiens), sequence (Q9NPH5 whole entry, looked up): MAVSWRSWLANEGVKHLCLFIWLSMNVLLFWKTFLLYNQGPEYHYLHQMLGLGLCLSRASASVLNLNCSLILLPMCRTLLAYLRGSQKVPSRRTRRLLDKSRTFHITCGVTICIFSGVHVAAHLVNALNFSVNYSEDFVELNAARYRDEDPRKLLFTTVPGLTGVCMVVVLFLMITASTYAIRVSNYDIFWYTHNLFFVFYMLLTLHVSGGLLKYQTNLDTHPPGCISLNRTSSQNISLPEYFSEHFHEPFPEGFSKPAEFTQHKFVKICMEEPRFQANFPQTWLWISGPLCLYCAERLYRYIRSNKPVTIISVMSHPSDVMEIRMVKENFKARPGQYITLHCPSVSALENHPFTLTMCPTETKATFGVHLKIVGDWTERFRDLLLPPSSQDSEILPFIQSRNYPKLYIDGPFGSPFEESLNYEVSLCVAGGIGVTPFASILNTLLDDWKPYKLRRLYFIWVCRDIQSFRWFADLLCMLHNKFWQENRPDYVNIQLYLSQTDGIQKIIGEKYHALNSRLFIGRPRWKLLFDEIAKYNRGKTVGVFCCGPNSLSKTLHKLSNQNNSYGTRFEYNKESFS

With `CCOC(=O)[C@H](CC(C)C)NC(=O)CCC1CC(OC(=O)NCCc2ccc(F)cc2)CC2(CCCC(COC(=O)NCCOC)O2)O1` (stereo not given in full), the composite z-score in [1] is 0.441; in test [6], 0.581; in [7], -0.215; in the test with Torsin-1A (Homo sapiens) [8] it was 0.441; with Torsin-1A (Homo sapiens) [9], 0.259; in [10], 1.53. In addition, the composite z-score in test [12] was -0.198. Also, the z-score in [2] was -0.127 (inactive); in test [3], 0.045 (inactive); in test [4], 0.198 (inactive); in test [5] it was 0.0489 (inactive); in test [11], -1.39 (inactive); in test [13] it was 3.18 (inactive). The z-score was 0.621 (inactive) in [14]; 0.0768 (inactive) in [15]; -0.0213 (inactive) in [16]; -0.474 in test [17]; -0.25 (inactive) in test [18]; 0.998 (inactive) in test [19]. The z-score in [20] worked out at 1.19.
Take `COc1ccc(COC(=O)NN=C2C[C@@H](O)[C@@H](O)[C@@H]3[C@@H]4C(=O)N(C5CCCCC5)C(=O)[C@@H]4CC[C@@H]23)cc1`: the composite z-score in [1] is 0.0311; in [6], 0.576; in test [7] it was -0.0774; in the test with Torsin-1A (Homo sapiens) [8] it was -0.367; with Torsin-1A (Homo sapiens) [9], 0.223; in test [10] it was -0.791. The composite z-score in test [12] amounted to 0.94. Besides, the z-score was -0.252 (inactive) in test [2]; 0.755 (inactive) in test [3]; 2.32 (inactive) in [4]; 0.0868 (inactive) in [5]; -0.83 (inactive) in test [11]; 6.59 (inactive) in test [13]. The z-score in test [14] was 1.25 (inactive); in test [15], 0.101 (inactive); in [16] it was 0.622 (inactive); in test [17] it was -0.185; in test [18], -0.623 (inactive); in [19] it was -0.069 (inactive). For the same molecule, the z-score in test [20] came out at 0.391.
`COC(=O)CC=C[C@@H](C)[C@@H](C=NOC[C@@H](O)[C@H]1O[C@@H]2OC(C)(C)O[C@@H]2[C@H]1O)OC`: the composite z-score in test [1] was 0.183; in test [6], 0.271; in test [7] it was -0.149; in the test with Torsin-1A (Homo sapiens) [8] it was -0.104; in the test with Torsin-1A (Homo sapiens) [9], 0.162; in test [10] it was 0.867. Moreover, the composite z-score in [12] is -0.0603. The z-score in test [2] is 0.559 (inactive); in [3], 0.601 (inactive); in [4], -0.0545 (inactive); in [5], 0.0127 (inactive); in test [11], 0.29 (inactive); in test [13], 0.332 (inactive). Also, the z-score in [14] was 0.453 (inactive); in [15], 0.141 (inactive); in [16], 0.443 (inactive); in test [17] it was -0.332; in [18], 0.144 (inactive); in test [19] it was -0.51 (inactive). The z-score in test [20] was 0.15.
For `CC(C)=CCCC(C)=CCON=C1[C@H]2CCn3c(=O)n(-c4ccccc4)c(=O)n3[C@H]2[C@H](O)[C@@H]2O[C@H]12`, the composite z-score in test [1] was determined as 0.0694; in test [6], 1.07; in test [7], 0.0319; with Torsin-1A (Homo sapiens) [8], 1.02; with Torsin-1A (Homo sapiens) [9], 0.413; in test [10], 1.38. The same molecule registered a composite z-score in test [12] of 0.688. The z-score in [2] is -1.7 (inactive); in test [3], -0.044 (inactive); in test [4], -0.473 (inactive); in [5] it was -0.271 (inactive); in test [11], -0.484 (inactive); in test [13], 4.93 (inactive). The z-score in test [14] was 0.635 (inactive); in test [15], 2.07 (inactive); in [16], 0.695 (inactive); in test [17] it was 0.897; in [18], 0.856 (inactive); in [19], 0.577 (inactive). The z-score in test [20] was -0.799.
With `CC(C)=CCCC(C)=CCON=C1C[C@@H](O)[C@@H](O)[C@@H]2[C@@H]3C(=O)N(C4CCCCC4)C(=O)[C@@H]3CC[C@H]12`, the composite z-score is 0.342 in test [1]; 0.12 in [6]; -0.15 in [7]; 0.46 in the test with Torsin-1A (Homo sapiens) [8]; 0.159 with Torsin-1A (Homo sapiens) [9]; 1.01 in test [10]. The molecule also came in with a composite z-score in test [12] of -0.132. In addition, the z-score was -2.76 (inactive) in [2]; 0.419 (inactive) in [3]; -0.38 (inactive) in [4]; -0.306 (inactive) in [5]; 0.693 (inactive) in test [11]; 7.24 (inactive) in [13]. Moreover, the z-score in test [14] is 0.991 (inactive); in [15], 1.11 (inactive); in test [16], 0.645 (inactive); in test [17], -0.319; in test [18] it was -0.693 (inactive); in test [19], -1.02 (inactive). Also, the z-score in [20] was -4.91.
With `CC(C)[C@H](NC(=O)OC(C)(C)C)[C@@H](O)CC(=O)C(C)(C)C`, the composite z-score was -0.103 in test [1]; 0.247 in test [6]; -0.148 in test [7]; 0.322 with Torsin-1A (Homo sapiens) [8]; 0.0647 with Torsin-1A (Homo sapiens) [9]; 0.473 in test [10]. The molecule also came in with a composite z-score in test [12] of -0.267. Also, the z-score in test [2] was 0.207 (inactive); in [3], -1.09 (inactive); in [4], -0.795 (inactive); in test [5], -0.422 (inactive); in [11], 0.14 (inactive); in test [13], -0.0522 (inactive). The z-score in test [14] was 0.0094 (inactive); in test [15], 0.155 (inactive); in [16], 0.126 (inactive); in test [17], 0.372; in test [18], 2.2 (inactive); in test [19] it was 0.34 (inactive). Also, in [20], the z-score was 0.195.
On to `CO[C@@H](C(C)C)[C@@H](C)C1OC(=O)CC1O` (stereo not given in full), for which the composite z-score in [1] is -0.124; in test [6], -0.468; in [7], -0.158; in the test with Torsin-1A (Homo sapiens) [8], -0.118; in the test with Torsin-1A (Homo sapiens) [9], -0.0794; in test [10], -0.595. In test [12], this molecule registered a composite z-score of -0.278. Moreover, the z-score in test [2] is 0.265 (inactive); in test [3] it was 0.446 (inactive); in test [4], -0.0673 (inactive); in test [5], -0.0208 (inactive); in test [11], 0.486 (inactive); in test [13] it was -0.315 (inactive). Also, the z-score in [14] was 0.0974 (inactive); in [15] it was -0.566 (inactive); in test [16], -0.121 (inactive); in [17] it was -0.289; in [18] it was 1.29 (inactive); in test [19] it was 0.129 (inactive). Besides, in [20], the z-score was determined as 0.368.
Take `COc1ccc(COC(=O)NN=C2C[C@@H](O)[C@@H](O)[C@@H]3[C@@H]4C(=O)N(C(C)(C)C)C(=O)[C@@H]4CC[C@@H]23)cc1`: the composite z-score worked out at 0.211 in test [1]; 0.244 in test [6]; 0.0086 in [7]; 0.385 in the test with Torsin-1A (Homo sapiens) [8]; 1.47 with Torsin-1A (Homo sapiens) [9]; 0.612 in test [10]. The composite z-score in test [12] is -0.328. Besides, the z-score was 0.22 (inactive) in test [2]; 0.224 (inactive) in test [3]; 0.973 (inactive) in [4]; 0.384 (inactive) in [5]; 0.244 (inactive) in test [11]; 0.339 (inactive) in [13]. In addition, the z-score in test [14] is -0.039 (inactive); in [15] it was -0.609 (inactive); in test [16] it was -0.0118 (inactive); in [17], 1.14; in [18], -0.384 (inactive); in [19], 0.808 (inactive). Moreover, in test [20], the z-score was found to be 0.315.
